The values below come from PubChem BioAssay (EPA / NIEHS).

Inconclusive results are not listed. Active and inactive are the calls of the source. Rule for the calls, unless noted: active = hit-call score of the fitted dose curve at least 0.9, where 1 is the maximum; inactive = score below 0.9.

For test [1], the target named is Paired box protein Pax-6 (Homo sapiens) (UniProt P26367). The test can be described thus: ATG_Pax6_CIS: Attagene CIS-FACTORIAL HepG2 Assay for human Paired Box 6 (PAX6) (AID 2282956). As to conditions: HepG2 CIS-FACTORIAL PAX6 reporter transcription, RNA readout; actives raise or lower the signal. An outline of the steps:
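DMSO-referenced bidirectional fits of reporter mRNA fluorescence; HepG2 with transient cis-promoter MRTUs, 24 h post-dose, RT-PCR plus capillary electrophoresis detection.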

Test [2] can be described thus: ATG_PXRE_CIS: Attagene CIS-FACTORIAL HepG2 Assay for human Pregnane X Receptor Element (PXRE) (AID 2282957). As to conditions: HepG2 Attagene CIS-FACTORIAL PXRE reporter, mRNA; actives raise or lower the signal. An outline of the steps:
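Fluorescent capillary electrophoresis of amplified reporter cDNA gave the signal, collected 24 h after dosing HepG2 cells that held transfected cis-element reporter constructs.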

Test [3] in a line: ATG_PPRE_CIS: Attagene CIS-FACTORIAL HepG2 Assay for human Peroxisome Proliferator-activated Response Element (PPRE) (AID 2282958). The settings on record: HepG2 PPRE cis-element reporter, Attagene transcription factor profiling; actives raise or lower the signal. An outline of the steps:
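After human HepG2 hepatoma cells were transiently transfected with cis-promoter reporter constructs, they were exposed to test chemicals for 24 hours. Reporter RNA was then reverse-transcribed, PCR-amplified, FAM-labeled, HpaI-digested and quantified by capillary electrophoresis.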

Test [4] in a line: ATG_RORE_CIS: Attagene CIS-FACTORIAL HepG2 Assay for human RAR-related Orphan Receptor Element (RORE) (AID 2282959). As to conditions: HepG2 Attagene cis-factorial RORE reporter, mRNA; actives raise or lower the signal. An outline of the steps:
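Measured here: transcript induction of a cis-regulated reporter in HepG2 cells transiently transfected via FuGene 6. After 24 h, RNA was processed by RT-PCR and fluorescent capillary electrophoresis; DMSO defined baseline activity.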

Test [5] addresses Transcription factor Sp1 (Homo sapiens) (UniProt P08047). Put plainly: ATG_Sp1_CIS: Attagene CIS-FACTORIAL HepG2 Assay for human Specificity Protein 1 (Sp1) (AID 2282961). The settings on record: HepG2 Sp1 cis-reporter transcription, actives raise or lower the signal. Summed up: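 After transient transfection of HepG2 cells with cis-promoter reporter units and 24 h chemical treatment, reporter transcripts were quantified by RT-PCR and capillary electrophoresis fluorescence. Gain- and loss-of-signal fitted against DMSO.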

The nature of test [6]: ATG_SREBP_CIS: Attagene CIS-FACTORIAL HepG2 Assay for human Sterol Regulatory Element Binding (SREBP) (AID 2282962). The settings on record: HepG2 Attagene cis-factorial SREBP reporter, mRNA; actives raise or lower the signal. Summed up: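 In this cis-format assay, HepG2 liver cells express reporters controlled by promoter elements responsive to native transcription factors. Exposure lasts 24 h; reporter mRNA fluorescence from capillary electrophoresis gives the signal, fitted bidirectionally against DMSO.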

For test [7], the target named is Signal transducer and activator of transcription 3 (Homo sapiens) (UniProt P40763). The test can be described thus: ATG_STAT3_CIS: Attagene CIS-FACTORIAL HepG2 Assay for human Signal Transducer and Activator of Transcription 3 (STAT3) (AID 2282963). The settings on record: HepG2, Attagene cis-factorial STAT3 reporter transcription; actives raise or lower the signal. An outline of the steps:
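Uses human liver HepG2 transiently carrying cis-regulated reporter transcription units. Following 24 h dosing, reporter mRNA induction was detected by RT-PCR and capillary electrophoresis, analysed bidirectionally versus DMSO.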

Test [8] can be described thus: ATG_TA_CIS: Attagene CIS-FACTORIAL HepG2 Assay for human TA Basal Promoter (AID 2282964). As to conditions: HepG2 Attagene CIS-factorial TA basal promoter reporter; actives raise or lower the signal. An outline of the steps: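 Background-control readout: TA basal promoter reporter mRNA, fitted in both directions relative to DMSO. Measured by RT-PCR and capillary electrophoresis 24 hours after treating HepG2 human liver cells transiently carrying multiplexed cis-regulated reporter constructs.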

Test [9] is described as follows: ATG_TCF_b_cat_CIS: Attagene CIS-FACTORIAL HepG2 Assay for human T-Cell-Factor with beta-catenin (TCF/b-cat) (AID 2282965). The settings on record: HepG2 TCF/beta-catenin cis-reporter transcription, actives raise or lower the signal. An outline of the steps:
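In this cis-format system, transfected HepG2 cells report endogenous transcription factor activity. Readout after 24 h exposure is reporter transcript abundance from RT-PCR and capillary electrophoresis, analysed for gain or loss of signal versus DMSO.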

Test [10] in a line: ATG_TGFb_CIS: Attagene CIS-FACTORIAL HepG2 Assay for human Transforming Growth Factor (TGF) (AID 2282967). The settings on record: HepG2 Attagene CIS TGFb reporter, mRNA transcription; actives raise or lower the signal. Summed up: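 Endogenous TGFB1-linked transcription factor activity read as reporter mRNA via RT-PCR and capillary electrophoresis, 24 h after dosing transiently transfected HepG2 cells. Gain or loss of signal fitted relative to DMSO.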

Test [11] can be described thus: ATG_VDRE_CIS: Attagene CIS-FACTORIAL HepG2 Assay for human Vitamin D Receptor Element (VDRE) (AID 2282968). The settings on record: HepG2 VDRE cis-reporter transcription, actives raise or lower the signal. Summed up:
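Transfected HepG2 reporter cells, chemical treatment 24 h. RNA isolated, cDNA amplified with reporter-specific primers, products analysed by capillary electrophoresis. Endpoint fitted in both directions versus DMSO.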

Test [12] concerns the target X-box-binding protein 1 (Homo sapiens) (UniProt P17861). The test can be described thus: ATG_Xbp1_CIS: Attagene CIS-FACTORIAL HepG2 Assay for human X-box Binding Protein 1 (XBP1) (AID 2282972). As to conditions: HepG2 XBP1 cis-element reporter, Attagene multiplex; actives raise or lower the signal. Summed up:
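Changes in reporter transcript abundance, read by RT-PCR and capillary electrophoresis, reflect endogenous transcription factor activity. Transfected HepG2 cells received compound for 24 hours; DMSO defined baseline for bidirectional analysis.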

The nature of test [13]: ATG_M_19_TRANS: Attagene TRANS-FACTORIAL HepG2 Assay for M19 Transcription Factor (Internal Marker) (AID 2282974; active = hit-call score of the fitted dose curve at least 0.9, where 1 is the maximum). The settings on record: HepG2 Attagene TRANS-FACTORIAL M19 internal marker reporter. An outline of the steps: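 Gain-of-signal in reporter mRNA, relative to DMSO, was scored from capillary electrophoresis fluorescence. HepG2 cells carried transiently transfected multiple reporter transcription units and were incubated with test chemicals for 24 h.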

Test [14] in a line: ATG_TAL_CIS: Attagene CIS-FACTORIAL HepG2 Assay for human TAL Basal Promoter (AID 2282966).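 Note: background control endpoint measuring basal TAL promoter reporter mRNA not a specific factor.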 As to conditions: HepG2 Attagene cis-factorial TAL promoter reporter; actives raise or lower the signal. Summed up: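 Transiently transfected HepG2 (cis-regulated reporter units), 24 h treatment, mRNA read by fluorescent CE after RT-PCR; bidirectional fit, DMSO baseline.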
Test [15] can be described thus: ATG_GAL4_TRANS: Attagene TRANS-FACTORIAL HepG2 Assay for GAL4 (Internal Marker) (AID 2282976; active = hit-call score of the fitted dose curve at least 0.9, where 1 is the maximum). As to conditions: HepG2 Attagene TRANS GAL4 internal marker reporter. Summed up: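 HepG2 cells transiently transfected with multiplexed GAL4-UAS reporter constructs were dosed for 24 h. Reporter mRNA was measured by RT-PCR, 6-FAM primer extension, HpaI digestion and capillary electrophoresis, and gain of signal was fitted relative to DMSO.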

The nature of test [16]: ATG_Sox_CIS: Attagene CIS-FACTORIAL HepG2 Assay for human SRY-box transcription factor (SOX) (AID 2282960). The settings on record: HepG2 Attagene cis-factorial SOX reporter, mRNA; actives raise or lower the signal. An outline of the steps:
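Using transiently transfected HepG2 cells, reporter transcription driven by cis elements was assessed 24 h after dosing. Signal was fluorescence of capillary-separated RT-PCR products, with DMSO defining baseline activity.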

The target in test [17] is Nuclear receptor subfamily 1 group I member 3 (Homo sapiens) (UniProt Q14994). The test can be described thus: ATG_CAR_TRANS: Attagene TRANS-FACTORIAL HepG2 Assay for human Constitutive Androstane Receptor (CAR) (AID 2282969; active = hit-call score of the fitted dose curve at least 0.9, where 1 is the maximum;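 note: activators raise reporter mRNA above DMSO so AC50 marks induction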). The settings on record: HepG2 Attagene TRANS-FACTORIAL CAR reporter. Summed up: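 Steps: transient transfection of HepG2 with multiple GAL4-UAS reporter units; 24 h compound incubation; RNA isolation, RT-PCR, 6-FAM primer extension, HpaI digest; capillary electrophoresis. Gain-of-signal relative to DMSO negative control.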

In test [18] the target is Estrogen receptor (Homo sapiens) (UniProt P03372). The test can be described thus: ATG_ERa_TRANS: Attagene TRANS-FACTORIAL HepG2 Assay for human Estrogen Receptor alpha (ERa) (AID 2282970; active = hit-call score of the fitted dose curve at least 0.9, where 1 is the maximum). As to conditions: HepG2 Attagene TRANS ERa GAL4 reporter, mRNA. Summed up: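 One of 30 multiplexed endpoints from a HepG2 TRANS system, this one reports ERa-Gal4-driven reporter mRNA. Transcripts were quantified 24 hours post-dosing by fluorescent RT-PCR and capillary electrophoresis, with activity scored as induction over DMSO.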

What is called AC50 is the concentration giving half of the maximal activity seen.

Chain of Signal transducer and activator of transcription 3 (Homo sapiens) (P40763 whole entry, looked up): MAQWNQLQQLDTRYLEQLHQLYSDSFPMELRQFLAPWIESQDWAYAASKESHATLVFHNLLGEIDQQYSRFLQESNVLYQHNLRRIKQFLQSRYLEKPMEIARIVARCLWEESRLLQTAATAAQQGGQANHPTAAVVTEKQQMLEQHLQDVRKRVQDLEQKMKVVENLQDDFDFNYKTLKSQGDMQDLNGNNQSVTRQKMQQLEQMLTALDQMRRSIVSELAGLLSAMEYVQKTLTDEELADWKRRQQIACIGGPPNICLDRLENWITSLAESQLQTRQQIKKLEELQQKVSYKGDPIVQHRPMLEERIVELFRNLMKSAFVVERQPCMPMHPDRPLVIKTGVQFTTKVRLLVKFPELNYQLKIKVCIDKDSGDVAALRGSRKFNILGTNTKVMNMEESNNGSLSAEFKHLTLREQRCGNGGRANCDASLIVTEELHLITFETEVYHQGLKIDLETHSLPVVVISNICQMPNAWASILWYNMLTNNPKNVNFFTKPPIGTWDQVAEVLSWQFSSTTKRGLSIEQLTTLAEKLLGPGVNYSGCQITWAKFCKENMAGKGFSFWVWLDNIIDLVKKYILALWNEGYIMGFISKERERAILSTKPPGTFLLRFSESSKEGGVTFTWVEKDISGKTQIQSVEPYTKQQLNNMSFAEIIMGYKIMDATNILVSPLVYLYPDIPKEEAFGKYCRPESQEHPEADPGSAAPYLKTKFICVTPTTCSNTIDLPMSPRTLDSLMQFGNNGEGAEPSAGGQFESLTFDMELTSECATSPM
Chain of Paired box protein Pax-6 (Homo sapiens) (P26367 whole entry, looked up): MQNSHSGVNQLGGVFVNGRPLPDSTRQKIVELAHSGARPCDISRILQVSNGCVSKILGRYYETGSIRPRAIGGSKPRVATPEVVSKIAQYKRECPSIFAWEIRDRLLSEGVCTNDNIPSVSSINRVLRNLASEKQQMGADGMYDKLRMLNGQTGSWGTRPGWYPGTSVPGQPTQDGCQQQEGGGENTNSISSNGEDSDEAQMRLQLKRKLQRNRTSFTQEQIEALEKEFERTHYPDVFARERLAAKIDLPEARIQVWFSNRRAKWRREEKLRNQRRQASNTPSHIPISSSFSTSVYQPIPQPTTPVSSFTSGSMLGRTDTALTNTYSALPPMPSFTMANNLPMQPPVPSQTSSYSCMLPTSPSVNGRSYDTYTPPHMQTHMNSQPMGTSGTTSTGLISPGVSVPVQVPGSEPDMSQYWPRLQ
Chain of X-box-binding protein 1 (Homo sapiens) (P17861 whole entry, looked up): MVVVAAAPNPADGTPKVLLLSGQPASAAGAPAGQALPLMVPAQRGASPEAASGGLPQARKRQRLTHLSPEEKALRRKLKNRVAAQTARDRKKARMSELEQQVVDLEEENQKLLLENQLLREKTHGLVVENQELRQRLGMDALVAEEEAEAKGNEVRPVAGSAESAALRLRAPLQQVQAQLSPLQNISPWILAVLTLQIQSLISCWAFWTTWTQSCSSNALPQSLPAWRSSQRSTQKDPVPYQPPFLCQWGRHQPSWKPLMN
Chain of Nuclear receptor subfamily 1 group I member 3 (Homo sapiens) (Q14994 whole entry, looked up, the tested form may be a part): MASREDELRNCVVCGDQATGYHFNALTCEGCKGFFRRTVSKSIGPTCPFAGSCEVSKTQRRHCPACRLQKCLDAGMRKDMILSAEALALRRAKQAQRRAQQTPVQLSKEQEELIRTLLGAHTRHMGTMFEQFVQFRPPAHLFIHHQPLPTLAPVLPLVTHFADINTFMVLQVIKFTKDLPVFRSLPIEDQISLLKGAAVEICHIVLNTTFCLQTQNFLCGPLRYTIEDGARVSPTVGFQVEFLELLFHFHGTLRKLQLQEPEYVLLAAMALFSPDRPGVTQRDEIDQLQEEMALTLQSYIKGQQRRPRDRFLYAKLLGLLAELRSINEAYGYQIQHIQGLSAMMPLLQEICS
Chain of Transcription factor Sp1 (Homo sapiens) (P08047 whole entry, looked up): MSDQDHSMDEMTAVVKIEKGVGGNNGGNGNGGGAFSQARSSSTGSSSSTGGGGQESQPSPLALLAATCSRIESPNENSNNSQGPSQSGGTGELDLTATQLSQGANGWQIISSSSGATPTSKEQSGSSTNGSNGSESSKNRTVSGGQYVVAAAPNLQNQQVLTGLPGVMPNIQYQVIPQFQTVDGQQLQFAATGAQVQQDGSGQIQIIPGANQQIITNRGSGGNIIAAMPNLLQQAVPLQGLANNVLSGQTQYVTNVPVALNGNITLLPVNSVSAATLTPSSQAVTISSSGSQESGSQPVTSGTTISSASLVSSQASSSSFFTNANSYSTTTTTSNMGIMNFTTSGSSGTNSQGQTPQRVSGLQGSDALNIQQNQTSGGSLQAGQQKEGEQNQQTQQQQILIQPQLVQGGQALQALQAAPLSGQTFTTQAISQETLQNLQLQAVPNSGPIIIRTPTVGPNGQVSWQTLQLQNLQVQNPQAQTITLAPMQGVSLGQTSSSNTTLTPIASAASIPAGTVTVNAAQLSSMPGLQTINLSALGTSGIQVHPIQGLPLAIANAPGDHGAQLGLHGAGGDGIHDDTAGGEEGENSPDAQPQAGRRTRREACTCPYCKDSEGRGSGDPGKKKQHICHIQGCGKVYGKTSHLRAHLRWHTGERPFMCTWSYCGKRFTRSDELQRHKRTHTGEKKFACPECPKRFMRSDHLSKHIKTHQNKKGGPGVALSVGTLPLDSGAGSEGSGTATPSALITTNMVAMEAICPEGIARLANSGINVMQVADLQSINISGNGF
Chain of Estrogen receptor (Homo sapiens) (P03372 whole entry, looked up, the tested form may be a part): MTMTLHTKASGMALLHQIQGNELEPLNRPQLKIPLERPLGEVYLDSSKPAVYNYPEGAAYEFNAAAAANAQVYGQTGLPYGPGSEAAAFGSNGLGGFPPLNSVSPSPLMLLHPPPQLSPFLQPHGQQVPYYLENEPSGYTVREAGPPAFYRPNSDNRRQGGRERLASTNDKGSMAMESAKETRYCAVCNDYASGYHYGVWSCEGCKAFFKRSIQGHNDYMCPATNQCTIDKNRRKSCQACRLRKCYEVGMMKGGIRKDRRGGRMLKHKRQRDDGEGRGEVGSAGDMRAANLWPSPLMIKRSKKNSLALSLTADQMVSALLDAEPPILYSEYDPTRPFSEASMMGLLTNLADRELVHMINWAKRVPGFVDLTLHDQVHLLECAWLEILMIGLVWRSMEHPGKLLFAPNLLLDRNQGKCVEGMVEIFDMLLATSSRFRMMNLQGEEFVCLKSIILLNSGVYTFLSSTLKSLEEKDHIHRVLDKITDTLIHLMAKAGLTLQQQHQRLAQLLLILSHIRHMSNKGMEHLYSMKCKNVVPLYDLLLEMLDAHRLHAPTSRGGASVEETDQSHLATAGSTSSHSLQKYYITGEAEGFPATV

Take `CC(=O)OCC(C)OC(C)=O` (stereo not given): the call in test [1], in test [2], in [3], in [4], in test [5] and in [6] was inactive. The result in test [7], in test [8], in [9], in [10], in test [11] and in [12] was inactive. For the same molecule, the molecule was called inactive in [13].
Consider `COC(F)(F)C(F)(C(F)(F)F)C(F)(F)F`, for which the molecule was classed as inactive in test [1], in [2], in [3], in [4], in [5] and in [6]. The result in [7], in [9], in test [14], in [10], in [11] and in test [12] was inactive. Also, the molecule was called inactive in test [15].
For the molecule `CC(=O)Nc1ccc2c(c1)Cc1cc(NC(C)=O)ccc1-2`, the call in test [1], in [2], in test [3], in [4], in [16] and in test [6] was inactive. Further, the outcome in test [9], in [14], in [11], in test [17] and in [12] was inactive.
In the case of `CCCCNc1ccc(NCCCC)c2c1C(=O)c1ccccc1C2=O`, the outcome in test [1], in test [3], in [4], in test [16], in test [6] and in test [7] was inactive. In addition, the result in test [8], in [14], in test [10], in test [11], in [18] and in [12] was inactive. Further, the molecule was called inactive in test [13]. Besides, the AC50 in [2] was 0.886 µM (active).
With `Cc1cccc(N(C)C(=S)Oc2ccc3ccccc3c2)c1`, the result in test [1], in test [6], in test [8], in [9], in [14] and in [17] was inactive. For the same molecule, the result in [12] and in test [15] was inactive. In addition, the AC50 in test [2] was 0.61 µM (active); in test [3] it was 24.4 µM (active); in test [4], 20.5 µM (active); in test [10] it was 9.03 µM (active); in test [11] it was 1.11 µM (active); in test [18], 3.78 µM (active).
